Active and inactive are the calls of the source. The rule behind the calls is not given here.
Target: Histone deacetylase 4 (Homo sapiens) (UniProt P56524)
Experiment: HDAC4 enzyme inhibition, profiling panel, selectivity assay for E-cadherin restoration project, biochemical, HDAC isoform panel (AID 651928)

Sequence of Histone deacetylase 4 (Homo sapiens) (P56524 whole entry, looked up, canonical isoform): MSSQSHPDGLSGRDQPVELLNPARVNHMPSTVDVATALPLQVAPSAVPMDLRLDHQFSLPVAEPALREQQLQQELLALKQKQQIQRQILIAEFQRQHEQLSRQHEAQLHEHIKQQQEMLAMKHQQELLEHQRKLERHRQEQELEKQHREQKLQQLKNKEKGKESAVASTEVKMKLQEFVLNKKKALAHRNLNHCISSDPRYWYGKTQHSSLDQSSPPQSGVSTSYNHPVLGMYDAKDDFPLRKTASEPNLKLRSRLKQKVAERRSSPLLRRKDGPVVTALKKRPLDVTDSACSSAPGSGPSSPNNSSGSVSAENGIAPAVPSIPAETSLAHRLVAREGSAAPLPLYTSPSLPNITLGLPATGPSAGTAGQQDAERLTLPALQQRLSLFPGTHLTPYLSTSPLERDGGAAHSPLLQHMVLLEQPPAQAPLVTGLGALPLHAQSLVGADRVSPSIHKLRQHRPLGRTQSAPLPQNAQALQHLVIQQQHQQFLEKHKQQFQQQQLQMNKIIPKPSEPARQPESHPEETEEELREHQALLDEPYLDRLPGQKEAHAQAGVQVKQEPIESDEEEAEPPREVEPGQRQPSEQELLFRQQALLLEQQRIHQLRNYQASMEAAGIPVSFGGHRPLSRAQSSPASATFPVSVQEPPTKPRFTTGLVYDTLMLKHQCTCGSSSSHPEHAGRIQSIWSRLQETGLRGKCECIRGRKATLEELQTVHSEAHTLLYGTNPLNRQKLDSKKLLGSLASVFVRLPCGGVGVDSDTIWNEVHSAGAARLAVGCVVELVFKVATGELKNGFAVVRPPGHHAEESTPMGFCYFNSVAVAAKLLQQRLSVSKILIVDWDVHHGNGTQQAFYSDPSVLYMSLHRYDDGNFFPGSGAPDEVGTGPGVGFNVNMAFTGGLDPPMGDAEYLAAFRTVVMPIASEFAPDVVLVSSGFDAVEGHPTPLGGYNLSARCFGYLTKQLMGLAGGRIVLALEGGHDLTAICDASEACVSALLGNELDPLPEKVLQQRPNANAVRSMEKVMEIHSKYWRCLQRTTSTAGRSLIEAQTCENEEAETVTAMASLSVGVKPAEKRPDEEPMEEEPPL

O=C(NCCCNC(=O)c1ccc[nH]c1=O)c1cc(-c2ccccc2)on1
outcome: inactive

— PubChem BioAssay AID651928 (Vanderbilt Specialized Chemistry Center, 2012)
